Assay results published in the supplement of paper PMC7156485.
± gives the standard deviation of the averaged measurements.

Columns and labels:
Settings in all cases: concentration: 10 µM; 24 h
HCC1569 [1] = assay: cell number relative to DMSO (% of DMSO); higher = more cells (less growth inhibition / toxicity)
Method in brief: (§1)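 In 384-well plates holding 800 HCC1569 or TDF cells per well in RPMI with 10% FBS, compounds were tested at 10 µM for 24 h at 37 °C in triplicate. Fixation used 3.7% formaldehyde. Staining used a rabbit anti-H1.0 antibody with an AlexaFluor 647 secondary, plus DAPI. Each value, H1.0 nuclear intensity or cell number, is a median of replicates shown as percent of the plate control, and HCC1569 values were smoothed for positional effects.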

TDF [2] = assay: as above
Method in brief: as §1

TDF [3] = assay: H1.0 immunofluorescence intensity relative to DMSO (% of DMSO); higher = stronger H1.0 induction, active = 120 or more
Method in brief: as §1

HCC1569 [4] = assay: H1.0 immunofluorescence intensity relative to DMSO (% of DMSO); higher = stronger H1.0 induction, active = 140 or more
Method in brief: as §1
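For H1.0 immunofluorescence intensity relative to DMSO in this document: TDF is a line of transformed human dermal fibroblasts of mesenchymal origin.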
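For cell number relative to DMSO in this document: TDF denotes transformed human dermal fibroblasts of mesenchymal origin.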

CC(C)CC1C(=O)N2CCCC2C2(O)OC(NC(=O)C3C=C4c5cccc6[nH]c(Br)c(c56)CC4N(C)C3)(C(C)C)C(=O)N12.CS(=O)(=O)O (single isomer, unassigned; (+)) [(+)-Bromocriptine methanesulfonate]
cell number (HCC1569 [1]): 91.1 | cell number (TDF [2]): 103 | H1.0 immunofluorescence intensity (TDF [3]): 96.3 (inactive) | H1.0 immunofluorescence intensity (HCC1569 [4]): 108 (inactive)

Cl.Clc1cc(I)cc(Cl)c1NC1=NCCN1 [p-Iodoclonidine hydrochloride]
cell number (HCC1569 [1]): 102 | cell number (TDF [2]): 101 | H1.0 immunofluorescence intensity (TDF [3]): 94.9 (inactive) | H1.0 immunofluorescence intensity (HCC1569 [4]): 85.2 (inactive)

CCCCCCCCC(=O)NCc1ccc(O)c(OC)c1 [N-Vanillylnonanamide]
cell number (HCC1569 [1]): 76.7 | cell number (TDF [2]): 81.3 | H1.0 immunofluorescence intensity (TDF [3]): 107 (inactive) | H1.0 immunofluorescence intensity (HCC1569 [4]): 160 (active)

CCCCCC(C=CC=CCCCCCCCCCC(=O)O)OO (configuration not stated)
cell number (HCC1569 [1]): 111 | cell number (TDF [2]): 92.8 | H1.0 immunofluorescence intensity (TDF [3]): 94.4 (inactive) | H1.0 immunofluorescence intensity (HCC1569 [4]): 103 (inactive)

CCC1CN2CCc3cc(OC)c(OC)cc3C2CC1CC1NCCc2cc(OC)c(OC)cc21.Cl.Cl (configuration not stated)
cell number (HCC1569 [1]): 60 | cell number (TDF [2]): 27 | H1.0 immunofluorescence intensity (TDF [3]): 120 (inactive) | H1.0 immunofluorescence intensity (HCC1569 [4]): 100 (inactive)

COCC1OC(=O)c2coc3c2C1(C)C1=C(C3=O)C2CCC(=O)C2(C)CC1OC(C)=O (configuration not stated) [Wortmannin from Penicillium funiculosum]
cell number (HCC1569 [1]): 41.7 | cell number (TDF [2]): 100 | H1.0 immunofluorescence intensity (TDF [3]): 89.5 (inactive) | H1.0 immunofluorescence intensity (HCC1569 [4]): 153 (active)

O=c1[nH]c2ccccc2n1C1CCN(CCCC(c2ccc(F)cc2)c2ccc(F)cc2)CC1 [Pimozide]
cell number (HCC1569 [1]): 81.2 ± 11 | cell number (TDF [2]): 90.7 ± 1.7 | H1.0 immunofluorescence intensity (TDF [3]): 107 (inactive) | H1.0 immunofluorescence intensity (HCC1569 [4]): 144 (active)

CC1OC(C[N+](C)(C)C)CC1O.[Cl-] (single isomer, unassigned; (+)) [(+)-Muscarine chloride]
cell number (HCC1569 [1]): 106 | cell number (TDF [2]): 116 | H1.0 immunofluorescence intensity (TDF [3]): 93 (inactive) | H1.0 immunofluorescence intensity (HCC1569 [4]): 83.8 (inactive)
